A short description of assay [1]: circadian clock period modulators, cell-based, LOPAC library, luminescence reporter (AID 2774).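 Further: values are relative to mean of DMSO wells on each plate.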 To be noted: circadian reporter cells, at 7 µM, actives lie on both sides.
The test system of assay [2] is Hepatitis C virus NS3 helicase. Description: HCV NS3 helicase inhibitors, primary screen, biochemical, fluorescence polarization, LOPAC1280 library (AID 687035; in the data active means inhibition above about 37%). To be noted: Purified HCV NS3 helicase, Cy5-dT15 ssDNA binding fluorescence polarization; stronger effect = higher value; concentration not given here. A general note: Fluorescence polarisation rises when a labelled molecule tumbles more slowly, as on binding a larger partner.

Assay [3] in a line: Cy5 fluorescence quenching or enhancement artefacts, artefact control for HCV NS3 helicase inhibitor project, biochemical, LOPAC1280 (AID 687037). To be noted: Cy5-DNA-NS3h complex fluorescence interference counterscreen. (A counterscreen serves to expose hits that act by an unwanted route or on another target.)
Assay [4] relates to Aerobactin synthetase IucA (Klebsiella pneumoniae, hypervirulent). The experiment in a line: IucA enzyme inhibition, biochemical, LOPAC library, absorbance readout (AID 1346212).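 Further: 100% = no compound wells and 0% = no enzyme wells.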 To be noted: IucA enzyme assay, absorbance (OD) readout; stronger effect = lower value;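 tested at 8 µM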.
The nature of assay [5]: phospholipid biosynthesis inhibitors in animal cells, primary screen, cell-based, LOPAC library, screen 4 (AID 1347384). To be noted: phospholipid biosynthesis inhibition screen, at 10 µM.
Assay [6] addresses ATP-dependent translocase ABCB1 (Homo sapiens) (UniProt P08183). Description: MDR1 (ABCB1) efflux transporter inhibition, cell-based (AID 377; in the data active means fluorescence slope change above about 50%). To be noted: MDR1-expressing cells, fluorescent substrate accumulation slope; stronger effect = higher value; concentration not given here.
Assay [7] can be described thus: polyglutamine-triggered caspase-3 activation inhibitors, cell-based (AID 1583). To be noted: polyglutamine-induced caspase-3 activation, cell assay; stronger effect = higher value;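 tested at 10 µM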.
Assay [8] can be described thus: enhancers of glutamate uptake in motor neurons, MN-1 cell line (AID 1612).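 Further: tested at 1 µM final; 0% = mean of DMSO vehicle wells on each plate; positive means more glutamate uptake than control and negative means less.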 To be noted: MN-1 motor neuron cells, stronger effect = higher value.
Assay [9] in a line: suppressors of polyglutamine aggregation in yeast, 75Q-TubH (AID 1616). To be noted: S. cerevisiae 75Q-TubH polyglutamine aggregation suppression; stronger effect = higher value.
A short description of assay [10]: hESC survival regulators, cell-based (AID 493140).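 Further: cells exposed to compounds for four days before counting.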 To be noted: human embryonic stem cell survival screen; stronger effect = higher value.
Assay [11] in a line: Cy5 fluorescence interference with SSB-bound oligo, artefact control for HCV NS3 helicase inhibitor project, biochemical, NIH Clinical Collection, E. coli SSB (AID 743268).
Assay [12] relates to Hepatitis C virus NS3 helicase. Description: HCV NS3 helicase inhibitors, primary screen, biochemical, fluorescence polarization, NIH Clinical Collection (AID 743270). To be noted: NS3 helicase binding to Cy5-dT15 DNA, stronger effect = higher value, concentration not given here.
Assay [13] in a line: modulation of C. elegans fzo-1 (AID 1259413).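 Further: fzo-1 mutant C. elegans worms in liquid wells.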 To be noted: C. elegans fzo-1 modulator screen, mean read-out; stronger effect = higher value.
The subject of assay [14] is F380Y. The experiment in a line: modulators of BK channel variants, profiling panel, selectivity assay, cell-based, U2OS BacMam, thallium flux, beta subunits (AID 1259406;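 active means thallium flux through the channel raised or lowered by more than 3 SD from vehicle-only wells, actives on both sides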;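 further: initial slope of Thallos dye fluorescence rise after thallium is added; log ratio against the mean of 0.3% DMSO vehicle wells on the same plate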). To be noted: at 30 µM.
Assay [15] relates to F380Y/beta2Delta. Described as above. To be noted: at 30 µM.
The subject of assay [16] is R275C. Described as above. To be noted: at 30 µM.
Assay [17] relates to R275C/beta1. The assay is described as above. To be noted: at 30 µM.
In assay [18] the test system is R275C/beta2Delta. The description is as above. To be noted: at 30 µM.
Assay [19] can be described thus: rescue of polyQ-huntingtin neuronal dysfunction in worms, whole organism, C. elegans mechanosensory neurons, N-terminal huntingtin (AID 1599). To be noted: touch response, stronger effect = higher value.
A short description of assay [20]: reducers of polyQ inclusions in PC12 cells, cell-based, NGF-treated PC12, GFPQ80 (AID 1614).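 Further: lower means fewer inclusions and 0 means no inclusions at all.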 To be noted: PC12 NGF-treated GFP-polyQ80 inclusion reduction.

These results are taken from PubChem BioAssay.

Records with an inconclusive call do not appear. For some of these results: Entries with a potency or affinity are not part of this list. Calls of active or inactive are those of the source. Unless noted, how the calls were made is not given here.

For orientation: inhibition means the change of the read-out against control, counted positive when it falls. A word on the remaining activity: it is the signal under treatment as a percentage of the control signal.

ATP-dependent translocase ABCB1 (Homo sapiens), sequence (P08183 whole entry, looked up): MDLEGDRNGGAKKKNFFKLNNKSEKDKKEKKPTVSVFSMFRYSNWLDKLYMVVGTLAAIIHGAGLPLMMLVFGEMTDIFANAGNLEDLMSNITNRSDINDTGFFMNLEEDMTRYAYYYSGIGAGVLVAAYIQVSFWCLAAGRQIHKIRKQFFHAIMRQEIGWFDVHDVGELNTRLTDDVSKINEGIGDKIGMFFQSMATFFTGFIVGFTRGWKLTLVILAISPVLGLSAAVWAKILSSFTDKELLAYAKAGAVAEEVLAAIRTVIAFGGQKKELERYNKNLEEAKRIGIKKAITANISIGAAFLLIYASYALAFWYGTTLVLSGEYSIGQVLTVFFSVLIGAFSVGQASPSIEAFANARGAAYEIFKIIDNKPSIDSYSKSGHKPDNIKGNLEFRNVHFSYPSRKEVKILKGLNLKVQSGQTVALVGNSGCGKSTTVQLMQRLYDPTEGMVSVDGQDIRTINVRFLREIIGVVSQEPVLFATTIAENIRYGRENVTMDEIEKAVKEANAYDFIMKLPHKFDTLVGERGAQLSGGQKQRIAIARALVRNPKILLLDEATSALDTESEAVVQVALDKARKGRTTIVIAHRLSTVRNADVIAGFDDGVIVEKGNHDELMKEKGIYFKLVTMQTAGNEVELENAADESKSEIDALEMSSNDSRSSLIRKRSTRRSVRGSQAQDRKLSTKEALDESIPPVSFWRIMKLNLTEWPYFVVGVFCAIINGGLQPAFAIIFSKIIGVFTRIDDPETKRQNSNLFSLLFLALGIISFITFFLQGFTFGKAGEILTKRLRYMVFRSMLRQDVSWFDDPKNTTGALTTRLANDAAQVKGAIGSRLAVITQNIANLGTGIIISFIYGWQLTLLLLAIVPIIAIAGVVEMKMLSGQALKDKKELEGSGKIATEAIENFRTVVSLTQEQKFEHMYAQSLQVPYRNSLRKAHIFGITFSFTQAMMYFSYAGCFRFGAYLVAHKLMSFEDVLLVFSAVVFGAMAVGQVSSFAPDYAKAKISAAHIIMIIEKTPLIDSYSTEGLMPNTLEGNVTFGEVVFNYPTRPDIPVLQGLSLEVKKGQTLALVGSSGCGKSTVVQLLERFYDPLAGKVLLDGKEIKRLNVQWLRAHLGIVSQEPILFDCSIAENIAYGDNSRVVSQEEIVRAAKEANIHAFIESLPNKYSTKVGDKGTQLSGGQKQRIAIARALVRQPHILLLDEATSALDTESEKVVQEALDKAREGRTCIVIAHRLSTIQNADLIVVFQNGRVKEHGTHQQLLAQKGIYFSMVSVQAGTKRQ

For `Cc1ncc(CNC(=O)N(CCCl)N=O)c(N)n1`, the period change in assay [1] is -0.065 h (inactive). Further, the inhibition in assay [2] was 2% (inactive). Also, the fluorescence ratio (interference) in [3] is 1 (inactive). Further, the remaining activity in assay [4] was 113% (inactive). Moreover, the call in assay [5] was inactive.

For the molecule `Clc1ccc(COC(Cn2ccnc2)c2ccc(Cl)cc2Cl)cc1` (stereo not drawn), the fluorescence slope change in assay [6] is 66.2% (active). The values for the inhibition in [7] and in assay [12] were 55.1% and 3.18% (inactive), respectively. The glutamate uptake change in [8] is 16.9%. This molecule returned an aggregation suppression score in assay [9] of 0.0462. Besides, the survival in assay [10] was 50.1 (inactive). In addition, the fluorescence ratio in assay [11] was 1.02 (inactive). In addition, the mean signal in assay [13] is 173 (inactive). Moreover, the log fold change Tl+ flux in [14] was -0.0888 (inactive); in assay [15], -0.182 (active); in assay [16], -0.00134 (inactive); in assay [17] it was 0.0779 (inactive); in [18], 0.0329 (inactive).

Consider `CN1C(=O)CCS(=O)(=O)C1c1ccc(Cl)cc1` (stereo not drawn), for which, in [6], the fluorescence slope change was 29.1% (inactive). The inhibition in assay [7] was 11.3%; in assay [2], 0% (inactive). In assay [19], this molecule gave a rescue above control of 10. The glutamate uptake change in assay [8] was determined as 3.58%. The inclusion score in assay [20] is 2. This molecule displayed an aggregation suppression score in [9] of 1.17. For the same molecule, in assay [1], the period change is 0.08 h (inactive). Moreover, the survival in [10] is 8 (inactive). Also, the fluorescence ratio (interference) in assay [3] is 1 (inactive). For the same molecule, the remaining activity in assay [4] is 93.8% (inactive). Further, the molecule was called inactive in assay [5].

Turning to `O=c1[nH]c2ccccc2n1C1CCN(CCCC(c2ccc(F)cc2)c2ccc(F)cc2)CC1`, in assay [6], the fluorescence slope change was 147% (active). In addition, the values for the inhibition in [7] and in assay [2] were 13.8% and -3% (inactive), respectively. Moreover, the rescue above control in assay [19] is 6.31. In addition, the glutamate uptake change in assay [8] was determined as 15.9%. This molecule displayed an aggregation suppression score in assay [9] of 1.1. Besides, the period change in assay [1] is 0.045 h (inactive). In addition, in assay [10], the survival is 4.67 (inactive). In addition, the fluorescence ratio (interference) in assay [3] is 1 (inactive). In addition, in assay [4], the remaining activity is 122% (inactive). Moreover, in assay [5], the result was inactive.

Take `NCCc1ccc(O)cc1`: the inhibition is -15.4% in assay [7] and -3% (inactive) in assay [2]. Also, the rescue above control in assay [19] is -11.7. In addition, the glutamate uptake change in assay [8] was -2.56%. The inclusion score in assay [20] came out at 2. The molecule further gave an aggregation suppression score in assay [9] of 1.19. The period change in [1] is 0.035 h (inactive). In [3], the fluorescence ratio (interference) was 1 (inactive). For the same molecule, the remaining activity in assay [4] is 98.4% (inactive). In addition, the outcome in assay [5] was inactive.

With `COC(=O)C1=CCCN(C)C1`, the inhibition in [7] is 15.1%; in assay [2] it was 0% (inactive). In assay [19], this molecule gave a rescue above control of 4.32. The glutamate uptake change in [8] worked out at 13.8%. The inclusion score in assay [20] is 2. In assay [9], the aggregation suppression score was 1.35. For the same molecule, in [1], the period change was -0.175 h (inactive). For the same molecule, in assay [10], the survival was 7.67 (inactive). The fluorescence ratio (interference) in [3] is 1 (inactive). The remaining activity in assay [4] is 111% (inactive). Further, in [5], the outcome was inactive.

`O=c1[nH]c2ccccc2n1CCCN1CCC(n2c(=O)[nH]c3cc(Cl)ccc32)CC1`: in assay [1], the period change was -0.195 h (inactive). Besides, in assay [10], the survival was 7.33 (inactive). Moreover, the inhibition in assay [2] was -3% (inactive). The fluorescence ratio (interference) in [3] was 1 (inactive). In [4], the remaining activity was 105% (inactive). Moreover, the result in assay [5] was inactive.

Regarding `CCC1(C2=NCCN2)Cc2ccccc2O1` (stereo not drawn), in [1], the period change was 0.07 h (inactive). Moreover, the inhibition in assay [2] is -1% (inactive). In addition, the fluorescence ratio (interference) in assay [3] is 1 (inactive). In addition, the remaining activity in [4] was 82.2% (inactive). Also, the call in assay [5] was inactive.
